High-throughput results deposited in PubChem BioAssay by National Center for Advancing Translational Sciences (NCATS).
In the library only some 12% were active in any assay of this set; here they are far more common.
NS1 inh = blocks influenza NS1 protein function. Potency, µM (doses to about 46.1 µM), inactives show at the top dose activity, positive = more growth. 0.4% of 270,000 active; further: potency means the concentration at half of the fitted maximal effect; actives are rising curves; nearly all actives have a fitted effect of over 50% in size
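Read-out: OD600 growth recovery of NS1-expressing budding yeast. Cells grown overnight at 30C in -URA glucose medium, washed, resuspended and diluted 1:100 in 2% galactose assay medium, pH 6.0. Same strain lacking NS1 served as positive control.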
Shiga inhibitor = inhibitors of Shiga toxin in Vero cells | Vero cells, Shiga toxin protein synthesis inhibition reporter | 9.2% of 290,000 active | inhibition, % at 38.7 µM; in the data active means inhibition mostly above about 28%, no sharp cut-off; inactive means mostly below about 43%; further: 0% is about no effect
Cycloheximide cs = counter-screen for Shiga toxin inhibitors: cycloheximide protein synthesis inhibition. 12% of 300,000 active. cell reporter, cycloheximide protein synthesis inhibition counterscreen. max response, %; in the data active means max response mostly above about 13%, no sharp cut-off; inactive means mostly below about 14%; further: read at 38.3 µM for the half of the compounds with a filed dose; 0% is about no effect
SARS PLP yeast = blocks SARS-CoV papain-like protease in a yeast assay; S. cerevisiae expressing SARS-CoV PLpro, growth rescue; Potency, µM (highest dose often 32.9 µM), inactives show top-dose activity, positive = growth rescue, hits mostly activators; 0.19% of 330,000 active; further: potency means the concentration at half of the fitted maximal effect; 0% is about no effect; nearly all actives have a fitted effect of over 55% in size
* = called active by the depositor; ? = inconclusive; . = not tested or not shown; + = active, no number. Unless noted, the call rests on the fitted dose curve.

SMILES | NS1 inh | Shiga inhibitor | Cycloheximide cs | SARS PLP yeast
Cc1cccc2c1ncc1c(=O)n(-c3ccccc3)[nH]c12 | 2.2% | 90.5* | 29.6* | 0.2%
Cc1cccc(-n2ncc3c(N(CCO)CCO)ncnc32)c1 | -7.5% | 64.9* | 27.2* | 4.0%
CCCCc1ccc(-c2ccc(Br)cc2)nc1 | 1.9% | 86.1* | 35.1* | 8.3%
CCC(=O)NCCc1nc2cc(NC(=O)c3ccco3)ccc2n1C | 1.2% | 44.0* | 15.5* | 2.3%
COc1ccc(OC)c(Nc2ncnc3c2cnn3-c2cccc(C)c2)c1 | -39.4% | 12.6 | 6.4 | -61.4%
C#CC(=O)CCC1CCCN1C(=O)OC(C)(C)C (centres undefined) | . | . | . | -8.1%
O=C(OCC(=O)N1CCOCC1)c1ccccc1O | 19.0% | 72.3* | 28.6* | -1.4%
CCC(C)NC(=O)CSc1nnc(-c2cc(-c3ccc(C)cc3)nc3ccccc23)n1N (centres undefined) | 4.6% | -1.6 | 0.8 | 1.1%
COCCn1cnc2c1c(=O)n(CC(=O)NC(=O)NC(C)(C)C)c(=O)n2Cc1ccccc1 | 3.4% | -3.1 | -2.5 | 4.4%
CC(=O)c1cccc(NC(=O)NC2CCCCCCC2)c1 | -15.8% | 49.7 | 36.0* | -8.0%
CCOC(=O)C1(Cc2ccc(OC)cc2)CCN(C(=O)c2cc(C)on2)CC1 | -5.6% | 17.9 | 17.5* | 12.5%
Oc1ccc(Cl)cc1-c1cc(-c2ccccc2Cl)[nH]n1 | -5.1% | 51.7* | 23.1* | -0.9%
O=C(CCSc1ccccc1)N1CCN(c2ccccc2)CC1 | -30.1% | 90.0* | 39.3* | 0.5%
Cn1cc(Br)c(C(=O)NC2C3CC4CC(C3)CC2C4)n1 (centres undefined) | -31.9% | 21.6 | 15.5 | -15.4%
Cc1ccc(OCCOc2cccc(C=C3C(=O)NC(=O)NC3=O)c2)c(C)c1 | -74.0% | 109.7* | 110.2* | -0.1%
Cc1ccc(S(=O)(=O)n2nc(C)c(C#N)c2N)cc1 | 17.5% | -1.0 | -5.1 | -27.9%
O=[N+]([O-])c1ncccc1OCc1ccc(Cl)c(Cl)c1 | -13.2% | 57.9* | 38.4* | 6.1%
O=C(Cc1nc2ccccc2[nH]1)c1ccc(Br)cc1 | . | 76.5* | 28.5* | -10.6%
CCOC(=O)C1(CC2CCCCO2)CCN(Cc2c(C)cc(C)cc2-n2cccn2)CC1 (centres undefined) | -1.0% | 2.7 | -2.5 | -1.1%
COc1cc(OC)c(OC)cc1/C=N/N(C)c1ccccc1 | -46.3% | 33.3 | 17.1 | -5.1%
COc1ccccc1NC(=O)c1ccc(COc2ccccc2Br)o1 | 1.2% | 1.5 | -2.1 | -0.7%
O=C(CSc1nnc(-c2ccco2)o1)Nc1c(F)cccc1F | . | . | . | 2.3%
CC/C(C)=N/N1C(=O)c2ccccc2NC1(C)CC (centres undefined) | 3.0% | 77.3* | 29.6* | 0.5%
COc1ccc(C(=O)N/N=C(\C)c2ccccn2)cc1OC | -53.3% | 41.7* | 21.8* | 6.8%
Cc1csc(NC(=O)/C=C/c2ccc3c(c2)OCO3)n1 | -0.4% | 91.1* | 74.0* | 10.2%
SMILES | NS1 inh | Shiga inhibitor | Cycloheximide cs | SARS PLP yeast
C=CCn1cc(/C=N/Nc2nc3ccccc3[nH]2)c2ccccc21 | 9.6% | 74.3* | 40.2* | 3.1%
Cc1cc(NC(=O)CCN2CCC(C)CC2)ccc1Br | 3.9% | -11.0 | 0.9 | 2.3%
COC(=O)c1ccc(OCC(=O)c2ccc(O)cc2O)cc1 | 2.7% | 53.8 | 11.1 | 3.8%
CN(C)c1ccc(C2C3CCCc4ccccc4C3=NN2C)cc1 (centres undefined) | -0.8% | 96.5* | 58.9* | 0.1%
CCc1ccc2[nH]c(=O)c(CN(Cc3ccccc3)Cc3nnnn3Cc3ccco3)cc2c1 | -44.5% | 71.6* | 24.4* | 1.1%
CN(C(=O)c1ccco1)c1nc(CC(=O)Nc2ccccc2)cs1 | -8.8% | + | 17.6 | -27.3%
CCCn1c(SCC(=O)NC2CCCCC2)nnc1C1CC1 | 8.6% | 12.4 | -1.5 | -4.7%
Cc1nc2scc(C)n2c(=O)c1S(=O)(=O)NC(C)c1ccccc1 (centres undefined) | 5.8% | -4.8 | -2.3 | ?
O=C(Nc1cccc(S(=O)(=O)NC2=NCCC2)c1)c1ccccc1 | . | . | . | -2.6%
Cc1ccc(NC(=O)CCn2cnc3cc(C)c(C)cc32)cc1 | 7.7% | -2.4 | -0.5 | 0.9%
COC(=O)c1ccc(Oc2nc(Nc3ccc(C)c(C)c3)nc(N(C)C)n2)cc1 | 14.2% | 13.4 | 12.6 | -10.5%
Cc1ccc2cc3c(nc2c1)N(Cc1ccco1)CC3 | -1.2% | 37.8 | 23.8 | 0.4%
N#Cc1ccccc1OCC(=O)NC(=O)NCc1ccco1 | 3.1% | 57.2* | 25.8* | -0.3%
CCOC(=O)C1=C(c2ccccc2)NC(SCC(=O)Nc2ccc(C)cc2)=C(C#N)C1c1ccco1 (centres undefined) | -33.1% | 44.7 | 9.0 | .
COc1c(C(CC(C)C)OC(C)=O)ccc2c1C(=O)OCc1cc(C)cc(O)c1O2 (centres undefined) | -95.6% | 33.0 | -4.3 | -10.9%
c1csc(-c2noc(CN3CCc4sccc4C3)n2)c1 | -1.4% | 39.3* | 34.3* | -0.5%
Cc1ccc(/C=C/C2=NN(Cc3ccc(Cl)c(Cl)c3)C(=O)CC2)cc1 | 9.2% | 30.9 | 10.2 | 4.3%
NC(=O)CNC1CC(=O)N(CCc2ccccc2)C1=O (centres undefined) | 2.1% | 5.8 | 6.6 | 13.7%
Cc1cccc(C(=O)NCC(=O)N2CCN(S(=O)(=O)c3cc(C)ccc3C)CC2)c1 | . | . | . | 0.4%
CC(=O)c1ccc(Nc2ccc(-c3ccccc3F)nn2)cc1 | . | 91.7 | 42.8* | -8.7%
COC(=O)c1c(NC(=O)C2CC2)sc(C(=O)Nc2ccccc2)c1C | . | 52.1* | 25.2* | -0.4%
COc1cccc(C2CC(c3cccs3)=NN2C(=O)CSc2nc3ccccc3s2)c1OC (centres undefined) | ? | 13.2 | 3.4 | 2.0%
COc1cccc(CNC(=O)CC2C(=O)NCCN2Cc2ccoc2)c1OC (centres undefined) | 0.9% | -12.0 | -2.2 | -0.2%
Cc1ccccc1C(=O)Oc1ccc2ccc(O)cc2c1 | -19.7% | . | 58.6* | -9.5%
C[n+]1ccccc1/C=C/c1ccc2ncccc2c1 | -2.4% | 40.0* | 27.3* | -2.7%
SMILES | NS1 inh | Shiga inhibitor | Cycloheximide cs | SARS PLP yeast
CCOc1cccc(/C=C(/C#N)c2nc3ccccc3[nH]2)c1OCC(=O)O | 9.6% | . | 22.1* | 5.4%
COc1ccc(C(=O)NC(=S)NNC(=O)c2ccc(O)cc2)cc1[N+](=O)[O-] | ? | 85.9* | 39.5* | 6.4%
c1ccc(-c2nnn(CCN3CCCCC3)n2)cc1 | 0.0% | . | . | .
CCN1CCN(c2cc(C)c3cc(NC(=O)CCC(=O)N4CCN(c5ccccc5OC)CC4)ccc3n2)CC1 | -18.3% | 3.7 | 17.2* | 0.8%
Cc1ccc2c(c1)NC(=O)C(N1CCOCC1)(C(F)(F)F)O2 (centres undefined) | -3.7% | -10.3 | -1.2 | -7.4%
Cc1ccn2cc(-c3cccc([N+](=O)[O-])c3)nc2c1 | -3.3% | 25.5 | 30.3* | 0.5%
O=[N+]([O-])c1ccc(CSc2ncnc3c2ncn3[C@@H]2O[C@H](CO)[C@H](O)[C@H]2O)cc1 | -18.8% | . | . | .
COc1ccc(NC(=O)NCc2ccccc2F)cc1OC | 1.3% | -22.3 | -1.4 | -0.9%
Cc1ccc(C)n1-c1c(C(=O)NN)cnn1-c1ccccc1 | . | -4.4 | -3.5 | 1.9%
O=C(NC1CCCCC1)c1cc(-c2ccc(Cl)cc2)on1 | 5.5% | -4.0 | -2.3 | 9.9%
Brc1cc2[nH]cnc2c2ccccc12 | -85.2% | -9.6 | 4.9 | -16.0%
CCn1cc(C(=O)O)c(=O)c2cnc(N3CCN(C(=O)Nc4cccc5ccccc45)CC3)nc21 | ? | 27.4 | -5.3 | 7.7%
O=C(NNC(=O)c1ccc(F)c(S(=O)(=O)N2CCOCC2)c1)c1ccc([N+](=O)[O-])cc1 | . | . | . | -2.3%
CC(N)Cc1c[nH]c2ccc(O)cc12 (centres undefined) | -3.8% | . | . | .
